# From PubChem BioAssay (Tox21)
# Records with an inconclusive call do not appear. Unmarked numbers belong to inactive results. Calls of active or inactive are those of the source. Calls come from the whole dose curve; as a rule, active = well fitted cell-killing curve with a large enough effect in the repeat runs; inconclusive = weak or mixed curves, or effect the other way; inactive = flat fitted curve, though single readings scatter.
# Assay: qHTS assay to identify small molecule agonists of the constitutive androstane receptor (CAR) signaling pathway - cell viability counter screen (AID 1224836); note: nearly all actives have a fitted effect of over 45% in size
# Details: HepG2-CYP2B6-hCAR viability, CellTiter-Fluor, 23 h, PK11195 added to every well; series mostly up to 92.4 µM; viability change, negative = cytotoxic: at the top concentration
# From the text: U.S. Tox21 Program National Center for Advancing Translational Sciences [NCATS] NIH Chemical Genomics Center [NCGC] U.S. Environmental Protection Agency [EPA] National Institutes of Environmental Health Sciences [NIEHS] National Toxicology Program [NTP] U.S. Food and Drug Administration [FDA] Tox21 Assay Overview: The constitutive androstane receptor (CAR) is a nuclear receptor which regulates multiple drug metabolizing enzymes (DMEs) and transporters. Activating CAR will generally increase the transcription and subsequent translation of CYP2B6 and CYP3A4. These two DMEs represent about 50% of the drug metabolizing potential in the body. […] Recently, there have also been studies performed indicating CARs role in energy metabolism and cancer therapy. Therefore, inducing CARs activity could have a potential effect on diabetes and cancer. Identifying environmental toxins and compounds which modulate CAR, through the use of the Tox21 10K compound collection, will be an important step in determining the toxicity and potential therapeutic effects these factors will have on the human body. To differentiate true CAR agonists from cytotoxic substances, the assay is multiplexed with a cell viability assay.
# Tox21 Assay Protocol Summary: A double-stable (hCAR and CYP2B6-2.2kb) transfected cell line, derived from human hepatoma (HepG2) cells, was utilized for the duration of the quantitative high-throughput screens. The HepG2-CYP2B6-hCAR cells were dispensed at 2500 cells/4 uL/well in 1536-well white solid bottom plates using a Multidrop Combi. After the assay plates were incubated at 37 C/5% CO2 for 4 hrs, 23 nL of compounds at 15 concentrations (from 5-48 columns) or positive control (from 1 to 4 columns) were transferred to the assay plates using a Pintool station. One uL of PK11195 (final concentration = 0.75 uM) was added, using a Flying Reagent Dispenser, inside each well. After a 23 hr incubation period at 37 C/5% CO2, 1 uL of CellTiter-Fluor reagent was added into each well of the assay plates using a Flying Reagent Dispenser. The fluorescence intensity in the plates was then measured using a ViewLux plate reader.
# % is set by controls: 0 for no effect and ±100 for the full control effect.
Compound,"viability change, negative = cytotoxic",Potency
O=C(CCl)NCO,6.75%,
Cc1ccc(-c2nc3ccc(C)cn3c2CC(=O)N(C)C)cc1,-14.7% [at 42.5 µM],
Cc1ccc2c(c1)C1CN(C)CCC1N2 (stereo not given),3.2% [at 19 µM],
CC1=C2[C@H]3OC(=O)[C@@H](C)[C@@H]3CC[C@@]2(C)C=CC1=O,0.0277% [at 42.5 µM],
O=C(Cl)C(Cl)Cl,5.6%,
C=C1CC[C@@]2(O)[C@H]3Cc4ccc(O)c5c4[C@@]2(CCN3CC2CC2)[C@H]1O5,-0.991% [at 42.5 µM],
CCOC(=O)C(SP(=S)(OC)OC)c1ccccc1 (stereo not given),0.0098%,
CC(C)[C@]12CC(=O)[C@H](C)[C@H]1C2,-0.007%,
CC(C)(C1CCC(O)CC1)C1CCC(O)CC1 (stereo not given),0.363%,
O=C(Cl)CCl,9.68%,
CCOC(=O)CCl,0.234%,
OP(O)c1ccccc1,5.42%,
O=C(NC(O)C(Cl)(Cl)Cl)NC(O)C(Cl)(Cl)Cl (stereo not given),7.7% [at 42.5 µM],
O=c1[nH]oc2c1CCNC2,1.05% [at 42.5 µM],
O=P(O)(O)CN(CP(=O)(O)O)CP(=O)(O)O,,inactive
COc1cc(CCN)cc(OC)c1OC,0.674%,
CCC(C)(C#N)N=NC(C)(C#N)CC (stereo not given),3.47%,
NCC1(CC(=O)O)CCCCC1,10.2% [at 42.5 µM],
CCC(C(N)=O)N1CCCC1=O (stereo not given),5.89% [at 42.5 µM],
O=C(Cl)/C=C/C(=O)Cl,8.44%,

Compound,"viability change, negative = cytotoxic",Potency
CCOC(=O)COc1ccc(Cl)cc1Cl,0.609%,
COc1ccc(CN2CCNCC2)c(OC)c1OC,0.566% [at 42.5 µM],
CCC1(CC)C(=O)C=CNC1=O,-7.47% [at 42.5 µM],
ClC1=C(Cl)C2(Cl)C(CBr)CC1(Cl)C2(Cl)Cl (stereo not given),,inactive
CS(=O)(=O)Cl,5.18%,
CCN[C@@H](C)Cc1ccccc1,4.19%,
CCC(CC)(CNC(=O)CCCO)c1cccc(OC)c1,1.08% [at 42.5 µM],
CCN(CC)C1CCCCC1,0.267%,
O=C(Cl)C(Cl)(Cl)Cl,1.08%,
CS(=O)(=O)c1ccc(C(=O)C2C(=O)CCCC2=O)c(Cl)c1COCC(F)(F)F,2.97%,
ClCC1CO1 (stereo not given),4.65%,
O=P(O)(O)c1ccccc1,2.02%,
CON(C)C(=O)Nc1ccc(Br)c(Cl)c1,0.561%,
CCN[C@@H](C)Cc1cccc(C(F)(F)F)c1,1.23% [at 42.5 µM],
CCOP(=S)(OCC)SCCl,0.449%,
NNCc1ccccc1,1.62%,
COc1cc(CC(C)N)cc(OC)c1OC (stereo not given),1%,
CCCC[N+](=O)[O-],0.216%,
C=CCN1CC[C@]23CCCC[C@H]2[C@H]1Cc1ccc(O)cc13,-3.09% [at 42.5 µM],
CN(C)C(=O)Oc1cc(OC(=O)N(C)C)cc(C(O)CNC(C)(C)C)c1 (stereo not given),4.78% [at 42.5 µM],
